Experimental data: PubChem BioAssay AID485273 (Sanford-Burnham Center for Chemical Genomics, 2010)
The whole screen tested about 330,000 compounds, of which about 1,500 (0.45%) were called active. The full list was thinned out, with actives kept by preference. Values without a mark were called inactive. Cut-off read from the data, not from the text of the source: active = inhibition above about 45% (passing the limit was not always enough); inconclusive = no clear call, values can overlap the other calls.

Molecular target: Ubiquitin-conjugating enzyme E2 N (Homo sapiens) (UniProt P61088)
Experiment: UBC13 polyubiquitin chain formation inhibitors, primary screen, biochemical, TR-FRET, uHTS (AID 485273)
Details: at 20 µM, hits give high values

Ubiquitin-conjugating enzyme E2 N (Homo sapiens), sequence (P61088 whole entry, looked up): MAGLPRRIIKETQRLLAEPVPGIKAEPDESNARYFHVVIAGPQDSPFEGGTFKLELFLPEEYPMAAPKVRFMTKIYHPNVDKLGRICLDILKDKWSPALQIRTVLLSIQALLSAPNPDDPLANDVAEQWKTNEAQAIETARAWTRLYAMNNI

Structure (SMILES)	inhibition
O=C1NC(=O)C(CCc2ccccn2)(Cc2cccc(Cl)c2Cl)C(=O)N1c1ccc(Br)cc1 (stereo not given)	0.9%
CCOC(=O)c1c(C)c(C(=O)N2CCC3(CC2)OCCO3)c(C)n1CC	-14.5%
CCN(N=Nc1nonc1OC)c1nonc1OC	-6.3%
CNCC(O)c1cc(F)c(OCc2ccccc2)c(OCc2ccccc2)c1F (stereo not given)	69.2% (active)
CCCC[N+]1(C)C2CC(OC(=O)C(CO)c3ccccc3)CC1C1OC12 (stereo not given)	1.6%
